According to PubChem BioAssay:
A number with no mark means an inactive call. For part of these data: Entries with a potency or affinity are not part of this list. Calls of active or inactive are those of the source. Unless noted, the rule behind the calls is not given here.

Assays:
[1] = antimalarial activity against Dd2 strain (AID 2302;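 active = growth inhibition above 50% at the single 2 µM test dose, taken to imply half-maximal potency below 2 µM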;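 note: 0% = DMSO untreated growth and 100% = chloroquine plus artemisinin killed control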); details: P. falciparum Dd2 in RBCs, LDH growth readout, 72 h; at 2 µM; hits give high values
[2] = HepG2 cytotoxicity, primary screen, cytotoxicity control for P. falciparum antimalarial project, cell-based, ATP luminescence (AID 2303;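 active = inhibition above 50%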;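 note: 0% = DMSO wells and 100% = digitonin-killed cells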); details: HepG2 viability, 24-48 h, at 10 µM, hits give high values
[3] = target: L-lactate dehydrogenase (Plasmodium falciparum (isolate CDC / Honduras)) (UniProt Q27743); experiment: PfLDH activity inhibition – cell lysate, 3D7 strain, counter-screen for P. falciparum growth inhibition project (AID 2304);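 note: 0% = vehicle and 100% = reference inhibitor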; details: P. falciparum 3D7 crude extract, LDH APAD/NBT absorbance; at 2 µM; hits give high values
L-lactate dehydrogenase (Plasmodium falciparum (isolate CDC / Honduras)), sequence (Q27743 whole entry, looked up): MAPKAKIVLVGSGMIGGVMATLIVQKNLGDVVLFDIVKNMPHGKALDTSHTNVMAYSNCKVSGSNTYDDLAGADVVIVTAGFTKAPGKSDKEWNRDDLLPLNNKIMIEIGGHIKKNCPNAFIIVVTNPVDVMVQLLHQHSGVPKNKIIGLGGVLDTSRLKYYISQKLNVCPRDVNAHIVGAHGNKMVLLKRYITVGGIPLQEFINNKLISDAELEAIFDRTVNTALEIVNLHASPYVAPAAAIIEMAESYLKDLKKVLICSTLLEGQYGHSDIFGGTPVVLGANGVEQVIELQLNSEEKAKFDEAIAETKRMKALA

[4] = inhibition of 3D7 malaria parasite growth – strain 3D7 (AID 2306);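 note: 0% = DMSO wells and 100% = chloroquine plus artemisinin control wells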; details: P. falciparum 3D7 erythrocytic growth, LDH absorbance, 72 h; at 2 µM; hits give high values
[5] = target: Calcium-dependent protein kinase 1 (Plasmodium falciparum (isolate 3D7)) (UniProt P62344); experiment: PfCDPK1 kinase inhibitors, biochemical, TCAMS library (AID 1159585; cut-off not given, nearly all actives have IC50 up to about 0.98 µM;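 note: inhibitors leave more ATP so luminescence rises with inhibition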); details: recombinant PfCDPK1, Kinase-Glo ATP depletion luminescence
Calcium-dependent protein kinase 1 (Plasmodium falciparum (isolate 3D7)), sequence (P62344 whole entry, looked up): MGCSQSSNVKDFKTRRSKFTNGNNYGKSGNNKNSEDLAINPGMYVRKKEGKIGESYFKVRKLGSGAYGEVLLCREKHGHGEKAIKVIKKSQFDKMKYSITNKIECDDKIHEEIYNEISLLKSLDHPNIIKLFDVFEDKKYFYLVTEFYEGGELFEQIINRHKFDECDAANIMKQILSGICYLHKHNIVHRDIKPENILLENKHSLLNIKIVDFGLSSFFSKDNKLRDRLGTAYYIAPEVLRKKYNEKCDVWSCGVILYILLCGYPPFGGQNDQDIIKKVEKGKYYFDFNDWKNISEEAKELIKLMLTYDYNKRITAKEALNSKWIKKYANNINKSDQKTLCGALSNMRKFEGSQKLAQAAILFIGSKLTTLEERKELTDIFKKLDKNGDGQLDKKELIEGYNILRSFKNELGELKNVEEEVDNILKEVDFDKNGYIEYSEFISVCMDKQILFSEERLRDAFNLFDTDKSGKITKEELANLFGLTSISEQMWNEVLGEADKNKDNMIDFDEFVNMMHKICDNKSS

[6] = target: Plasmodium falciparum protein kinase 6 (PK6, PF3D7_1337100) (UniProt Q8IDW1); experiment: PfPK6 kinase inhibitors, biochemical, TCAMS library (AID 1159586); details: recombinant PfPK6, Kinase-Glo ATP depletion luminescence
Plasmodium falciparum protein kinase 6 (PK6, PF3D7_1337100), sequence (Q8IDW1 1-305): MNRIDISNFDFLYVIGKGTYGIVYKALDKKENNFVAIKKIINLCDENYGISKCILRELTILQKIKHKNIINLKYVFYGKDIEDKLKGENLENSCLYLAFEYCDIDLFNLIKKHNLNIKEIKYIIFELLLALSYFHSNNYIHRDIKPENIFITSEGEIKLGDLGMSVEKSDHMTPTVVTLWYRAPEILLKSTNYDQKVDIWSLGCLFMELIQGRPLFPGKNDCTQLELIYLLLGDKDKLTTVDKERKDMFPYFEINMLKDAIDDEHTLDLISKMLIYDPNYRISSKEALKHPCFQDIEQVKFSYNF

[7] = target: Protein kinase 7 (PK7), Plasmodium falciparum 3D7 (PF3D7_0213400) (UniProt Q7YTF7); experiment: inhibition of Plasmodium PK7 catalytic activity – biochemical, TCAMS antimalarial set, Kinase-Glo luminescence (AID 1159587); details: recombinant PfPK7, Kinase-Glo ATP depletion luminescence
Protein kinase 7 (PK7), Plasmodium falciparum 3D7 (PF3D7_0213400), sequence (Q7YTF7 1-343): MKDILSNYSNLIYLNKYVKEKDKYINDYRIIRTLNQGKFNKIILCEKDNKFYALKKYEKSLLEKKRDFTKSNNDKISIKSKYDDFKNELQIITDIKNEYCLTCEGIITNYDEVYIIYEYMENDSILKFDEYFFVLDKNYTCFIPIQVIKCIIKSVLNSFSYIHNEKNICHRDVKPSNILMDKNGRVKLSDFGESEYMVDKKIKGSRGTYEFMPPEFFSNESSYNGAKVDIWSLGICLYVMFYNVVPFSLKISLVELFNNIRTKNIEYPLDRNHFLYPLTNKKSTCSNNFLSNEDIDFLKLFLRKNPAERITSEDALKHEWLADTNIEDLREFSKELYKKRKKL

[8] = target: Calcium-dependent protein kinase 4 (Plasmodium falciparum (isolate 3D7)) (UniProt Q8IBS5); experiment: PfCDPK4 kinase inhibitors, biochemical, TCAMS library (AID 1159588; cut-off not given, nearly all actives have IC50 up to about 0.91 µM); details: recombinant PfCDPK4, Kinase-Glo ATP depletion luminescence
Calcium-dependent protein kinase 4 (Plasmodium falciparum (isolate 3D7)), sequence (Q8IBS5 whole entry, looked up): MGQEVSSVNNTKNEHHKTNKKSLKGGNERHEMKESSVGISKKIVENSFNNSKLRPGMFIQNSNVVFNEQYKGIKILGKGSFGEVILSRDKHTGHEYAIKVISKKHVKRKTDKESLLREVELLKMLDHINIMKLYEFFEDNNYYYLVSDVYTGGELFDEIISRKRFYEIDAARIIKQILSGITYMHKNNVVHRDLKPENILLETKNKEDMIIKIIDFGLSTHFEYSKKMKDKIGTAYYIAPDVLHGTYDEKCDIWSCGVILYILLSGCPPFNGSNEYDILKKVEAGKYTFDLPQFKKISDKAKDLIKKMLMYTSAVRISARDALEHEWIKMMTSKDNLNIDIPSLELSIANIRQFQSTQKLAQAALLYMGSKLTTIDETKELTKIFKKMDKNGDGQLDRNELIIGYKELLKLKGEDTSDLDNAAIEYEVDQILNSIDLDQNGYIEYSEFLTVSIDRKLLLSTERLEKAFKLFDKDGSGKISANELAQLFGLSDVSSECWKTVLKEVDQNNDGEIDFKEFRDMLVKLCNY

SMILES | growth inhibition [1] | inhibition [2] | inhibition [3] | growth inhibition [4] | outcome [5] | outcome [6] | outcome [7] | outcome [8]
O=C(NC1CCC(CCN2Cc3cccc(C(F)(F)F)c3C2)CC1)c1cccc(-c2cccnc2)c1 (centres undefined) | 67% (active) | 26% | 2% | 100% (active) | inactive | inactive | inactive | inactive
COc1cccc2c1CCN(CCN1CCC(CNC(=O)c3ccc(-c4ccc(C#N)cc4)cc3)CC1)C2 | 98% (active) | 57% (active) | 6% | 99% (active) | inactive | inactive | inactive | inactive
O=C(Nc1cccc(-c2cccc(-c3nc4ccc(F)cc4[nH]3)c2)c1)Nc1ccc(F)c(F)c1F | 100% (active) | 83% (active) | 4% | 100% (active) | inactive | inactive | inactive | inactive
